Data as given in PubChem BioAssay (NCI).
This is part of a sample that, as a whole, favours compounds with a hit. Of some 79,000 tested, about 15% had one in any assay. A number with no mark means an inactive call. The source made the active and inactive calls. Rule as the data show it: active = growth inhibition above about 70%; inactive = the rest.

What was measured:
[1] = NCI Yeast Anticancer Drug Screen. Data for the rad50 strain (AID 155);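 also: 0% = growth of vehicle-only cultures of the same strain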; details: S. cerevisiae rad50 strain growth inhibition, active compounds read high
In short: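 Readout: growth inhibition relative to vehicle-treated cultures. Compound exposure was carried out in a genetically defined yeast strain deficient in DNA damage repair.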

[2] = NCI Yeast Anticancer Drug Screen. Data for the mec2-1 strain (AID 157); details: S. cerevisiae mec2-1 strain, active compounds read high
In short: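 Strain: mec2-1 (DNA repair/cell cycle alteration). Compound exposure, then growth measured; inhibition expressed relative to vehicle.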

[3] = NCI Yeast Anticancer Drug Screen. Data for the sgs1 mgt1 strain (AID 161);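 also: 0% = growth of cultures given vehicle only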; details: S. cerevisiae sgs1 mgt1 strain, active compounds read high
In short: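 Inhibition of yeast growth, normalised to vehicle-treated controls, is reported for a strain bearing genetic alterations in DNA damage repair.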

[4] = NCI Yeast Anticancer Drug Screen. Data for the cln2 rad14 strain (AID 165);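 also: 0% = growth equal to vehicle treated cultures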; details: S. cerevisiae cln2 rad14 strain, active compounds read high
In short: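 Compounds are applied to the cln2 rad14 yeast strain, and growth is then compared with that of vehicle-treated cultures to give inhibition.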

[5] = NCI Yeast Anticancer Drug Screen. Data for the bub3 strain (AID 167); details: S. cerevisiae bub3 mutant strain, active compounds read high
In short: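 Readout: yeast growth inhibition, expressed relative to vehicle-only wells. The test organism is a mutant strain from a panel with lesions in DNA repair or checkpoint genes.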

[6] = NCI Yeast Anticancer Drug Screen. Data for the mlh1 rad18 strain (AID 175); details: S. cerevisiae mlh1 rad18 strain growth inhibition, active compounds read high
In short: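 Read-out is yeast growth inhibition, calculated against vehicle-only controls. The compound was applied to a strain engineered with DNA damage repair alterations.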

[7] = at 5.0 µM (retest, dose inferred, filed as 0.5)
[8] = at 50.0 µM (retest, dose inferred, filed as 5.0)

Structure (SMILES) | growth inhibition [1, 7] | growth inhibition [1, 8] | growth inhibition ([1]; at 50.0 µM) | growth inhibition [2, 7] | growth inhibition [2, 8] | growth inhibition ([2]; at 50.0 µM) | growth inhibition [3, 7] | growth inhibition [3, 8] | growth inhibition ([3]; at 50.0 µM) | growth inhibition [4, 7] [%] | growth inhibition [4, 8] | growth inhibition ([4]; at 50.0 µM) | growth inhibition [5, 7] | growth inhibition [5, 8] | growth inhibition ([5]; at 50.0 µM) | growth inhibition [6, 7] | growth inhibition [6, 8] | growth inhibition ([6]; at 50.0 µM)
O=C(c1ccccc1)C(Cl)c1ccccc1 (centres undefined) | 9% | 99% (active) | 91.6% (active) | -12% | 99% (active) | 95.2% (active) | 1% | 97% (active) | 97.5% (active) | 0 | 41% | 44% | 51% | 99% (active) | 94% (active) | 0% | 99% (active) | 95.2% (active)
CCO/C=C1\N=C(C(O)(c2ccc(Cl)cc2)c2ccc(Cl)cc2)OC1=O | -1% | 3% | 48.7% | 1% | 16% | 16% | -2% | 1% | 18.8% | 1 | -1% | 44.5% | 13% | 8% | 43.1% | -1% | 10% | 34%
O=NNc1ccc2cc3ccc(NN=O)cc3nc2c1 | 16% | 25% | 43.2% | 6% | 26% | -11.1% | 7% | 24% | 52.5% | 11 | 24% | 27.7% | 9% | 14% | 34.6% | 15% | 31% | 52.7%
O=C1CN(/N=C\c2ccc([N+](=O)[O-])o2)C(=O)N1 | 11% | 48% | 56.5% | 4% | 29% | 15.2% | 2% | 39% | 41% | -5 | 18% | -8.35% | 3% | 26% | 27.5% | 19% | 65% | 69.8%
O=[N+]([O-])c1c(I)ccc2ccccc12 | -24% | 90% (active) | 41.9% | 0% | 89% (active) | -0.95% | -6% | 95% (active) | 17.6% | -9 | 41% | 11.5% | -2% | 66% | 5.25% | 1% | 94% (active) | 36.5%
CCN(CC)C(C)(C)C(=O)/C=C/c1ccc(Cl)cc1 | -5% | 69% | 2.2% | -15% | 28% | 4.8% | 24% | 87% (active) | 24.9% | -9 | 26% | -5% | 1% | 82% (active) | 54.5% | 46% | 94% (active) | 19.7%
CCOc1ccccc1N=Nc1ccc2oc(=O)c(C(=O)Nc3cccc(C)c3)cc2c1 | 3% | 13% | 52.1% | 3% | -2% | 25.9% | 8% | -5% | 64.8% | -4 | 4% | -76% | -4% | -12% | 9.9% | 3% | 12% | 89% (active)
CSC(=Nc1ccccc1)NC(=O)Nc1ccc(Cl)cc1 | -8% | -11% | -1.45% | 5% | -15% | 5% | -34% | -17% | -2.1% | -18 | -17% | -31.2% | -22% | -4% | 2.55% | -7% | -5% | 3.15%
O=C(CC(=O)c1ccccc1NC1=Cc2ccccc2C(=O)C1=O)C(=O)NC1=C(Cl)C(=O)c2ccccc2C1=O | 36% | 92% (active) | 88% (active) | 21% | 82% (active) | 86.2% (active) | 14% | 86% (active) | 85.7% (active) | 16 | 66% | 82.7% (active) | 14% | 94% (active) | 84.9% (active) | 37% | 90% (active) | 86.2% (active)
c1ccc2c(c1)cc(C1NCCc3[nH]cnc31)c1ccccc12 (centres undefined) | 13% | 80% (active) | 47% | -4% | 83% (active) | 1.5% | 16% | 82% (active) | -15.3% | 26 | 71% (active) | 30.4% | 13% | 96% (active) | 11.1% | -21% | 97% (active) | 61.9%
Cc1ccc(C(C)C)c(O)c1N/N=C/c1cc(Cl)ccc1O | 2% | 55% | 73% (active) | 3% | 25% | -0.3% | 1% | 82% (active) | 41.9% | 2 | 26% | -4.05% | 1% | 48% | 58.1% | 2% | 83% (active) | 36.8%
O=NN(CCCl)C(=O)NCCSSCCNC(=O)N(CCCl)N=O (tested in a mixture with another compound) | 29% | 62% | 36.1% | 20% | 39% | 38.6% | 40% | 77% (active) | 59.1% | 14 | 29% | 21.6% | 30% | 38% | 14.2% | 73% (active) | 96% (active) | 72.1% (active)
CC(=O)Oc1cccc2c1C(=O)C(Br)(Br)CCC2 | 91% (active) | 99% (active) | 92.1% (active) | 100% (active) | 99% (active) | 87% (active) | 92% (active) | 99% (active) | 88.5% (active) | 52 | 99% (active) | 89.4% (active) | 99% (active) | 99% (active) | 90% (active) | 99% (active) | 99% (active) | 93.2% (active)
CN(C)c1ccc(/C=C/c2nc3ccccc3s2)cc1 | 8% | 79% (active) | 3.1% | 14% | 60% | 23.6% | -3% | 91% (active) | 4.3% | -3 | 14% | 36.4% | -3% | 1% | -2.45% | 30% | 91% (active) | 83.3% (active)
O=C1c2ccc(Cl)cc2C(=O)c2cc(Cl)ccc21 | 7% | 99% (active) | 91.9% (active) | 11% | 98% (active) | 46.5% | 3% | 99% (active) | 65.3% | -12 | 99% (active) | 14.3% | 19% | 99% (active) | 89.2% (active) | 8% | 99% (active) | 77% (active)
COc1ccc2c3c(ccc2c1)NC(C(=O)O)CC3 (centres undefined) | 0% | 82% (active) | 60.5% | -11% | 56% | -15.8% | -2% | 83% (active) | 36% | -17 | 41% | 21.3% | -6% | 82% (active) | 52% | 3% | 87% (active) | 61.1%
O=C(O)c1ccc(Br)cc1C(=O)c1ccccc1 | -18% | -15% | 1.15% | -19% | 10% | 9.45% | -2% | 1% | -3.3% | 31 | -38% | 11.8% | 8% | -18% | 6.35% | -11% | 6% | -20.4%
CCN(CC)CCSCCCNc1cc(OC)cc2cccnc12 | -1% | 24% | 67.5% | 6% | 29% | 59.6% | 13% | 54% | 71% (active) | 8 | 32% | 78% (active) | 10% | 54% | 54% | 7% | 28% | 65.3%
